From PubChem BioAssay (NCI)
This is part of a sample that, as a whole, favours compounds with a hit. Of some 83,000 tested, about 20% had one in any assay.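 A percent growth of 40 corresponds to 60% growth inhibition; 0 means no net growth; -100 means all cells died. Active threshold: below 10.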 Values without a mark were called inactive. Active and inactive are the calls of the source.

Tests used:
Assay in all cases: NCI-60 one-dose screen, 48 h (100 = growth as untreated, 0 = no growth, -100 = all killed)
Conditions in all cases: 10 µM unless noted
DU-145 prostate = tested on: DU-145 prostate
K-562 leukemia = tested on: K-562 leukemia
MALME-3M melanoma = tested on: MALME-3M melanoma
MDA-MB-231 breast = tested on: MDA-MB-231 breast
RXF 393 renal = tested on: RXF 393 renal
SF-268 CNS = tested on: SF-268 CNS
SF-295 CNS = tested on: SF-295 CNS
SF-539 CNS = tested on: SF-539 CNS
UACC-257 melanoma = tested on: UACC-257 melanoma
M14 melanoma = tested on: M14 melanoma

SMILES | growth (DU-145 prostate) | growth (K-562 leukemia) | growth (MALME-3M melanoma) | growth (MDA-MB-231 breast) | growth (RXF 393 renal) | growth (SF-268 CNS) | growth (SF-295 CNS) | growth (SF-539 CNS) | growth (UACC-257 melanoma) | growth (M14 melanoma)
Cc1nc2sc(C(=O)Nc3cccc(Cl)c3C)c(N)c2cc1C(=O)/C=C/c1ccccc1 | 5.7% (active) | 10.2% | 39.7% | -38.4% (active) | -82.8% (active) | 4.07% (active) | -14.8% (active) | -25.5% (active) | 64.2% | -15.9% (active)
Cc1cc(O)cc(-c2nn(C)cc2-c2cc(N3CCOCC3)nc(-c3cccnc3)n2)c1 | 53.7% | 21.6% | 55.7% | 53.2% | 9.64% (active) | 44.8% | 14.9% | -12.8% (active) | 61.3% | 28.4%
C[C@H](c1nc2ccc(C#N)cc2[nH]1)[C@H]1CC[C@H]2[C@@H]3CCC4=CC(=O)CC[C@]4(C)[C@H]3CC[C@]12C | 68.9% | 40.8% | 85.6% | 70.1% | 64.3% | 78.5% | 48.7% | 62.9% | 68.2% | 70.1%
COc1cc(-c2ccc[nH]2)[nH]c1/C=C1\N=C(C)C(CC(=O)OCC(C)(C)C)=C1C | -73.9% (active) | -42.9% (active) | -76.3% (active) | -57.2% (active) | -82.3% (active) | -70.8% (active) | -81.8% (active) | -69.3% (active) | -81.4% (active) | -86.3% (active)
CCn1cc(Cc2cc(C(=O)Nc3cc4cc(OC)c(OC)cc4c(C)n3)ccc2Cl)cn1 | 55.3% | 34.4% | 63.4% | 36.3% | 73.2% | 49.3% | 39.7% | 8.23% (active) | 40.9% | 32.6%
CC(C)C1C2=C(NCCN1C(=O)c1ccncc1)C(C)(C)N(Cc1ccccc1)C2=O (stereo not given) | 105% | 98.1% | 96.6% | 100% | 126% | 96.9% | 96.5% | 108% | 105% | 101%
O=C(NCCCCO)c1cncnc1Nc1ccc2c(ccn2Cc2cccc(F)c2)c1 | 96.2% | 82.5% | 93.9% | 69.3% | 101% | 99.3% | 97.6% | 94.4% | 96.7% | 89.9%
COCC(=O)Oc1cc(-c2ccc(C)cc2C)c(OC(=O)COC)c(-c2ccc(C)cc2C)c1 | -16.9% (active) | 40.8% | 85.3% | 49.7% | 73.5% | 44.5% | 57.5% | 45.7% | 71.2% | 65.1%
CCOC(=O)C1=C(c2ccccc2)N=C2N(c3ccccc3)N=C(C(C)=O)N2C1c1ccc(F)cc1 (stereo not given) | 106% | 96.3% | 97.7% | 98.8% | 75.5% | 99.2% | 98.6% | 101% | 113% | 101%
O=C(Nc1cc(Cl)ccc1O)c1ccccc1Nc1ccnc(C(F)(F)F)c1 | 23.8% | 0.85% (active) | -0.18% (active) | 29.8% | 25.7% | 21.1% | 46.3% | 14.5% | 26.8% | 36%
Cc1ccc(C)c2c1sc1nc(N3CCOCC3)c(C#N)c(=O)n12 | 103% | 151% | 97.1% | 92% | 114% | 88% | 61.7% | 96.4% | 112% | 92.9%
O=c1cc(C(F)(F)F)c2cc(-c3cc4ccccc4c(=O)o3)c(O)cc2o1 | 96.5% | 50% | 91.5% | 85.7% | 86.3% | 79.2% | 89.4% | 73.3% | 70.6% | 68%
Clc1ccc(Nc2nnc(CNc3ccccc3)c3ccccc23)cc1 | 19% | 5.39% (active) | -13.8% (active) | 19.9% | 25.7% | 20.9% | 14.3% | 34% | -6.49% (active) | 5.8% (active)
C=C1CC[C@@H]2C(C)(C)[C@H](O)CC[C@@]2(C)[C@@H]1COc1ccc2ccc(=O)oc2c1 | 56.9% | 41.9% | 74.3% | 84% | 101% | 68.3% | 48% | 88.4% | 69.4% | 53.3%
CCOC(=O)C/C(=N\Nc1cc(=O)[nH]c2ccc(OC)cc12)C(=O)OCC | 99.6% | 89.3% | 104% | 98.4% | 96.4% | 98% | 101% | 90.9% | 108% | 102%
N#Cc1ccc(/C=C/c2cn(-c3ccccc3)nc2-c2cccc([N+](=O)[O-])c2)cc1 | 59.5% | 61.2% | 50.3% | 36.1% | 67.1% | 56.5% | 62.5% | 65.7% | 70.2% | 68.8%
Cn1cc(-c2nonc2-c2c[nH]c3ccccc23)c2cc(Br)ccc21 | 58.1% | 11.1% | 40.8% | 37% | 70.9% | 43.3% | 24.5% | 40.1% | 71.5% | 18.5%
CS(=O)(=O)Nc1cc(-c2ccc3ncnc(Nc4ccc(OCc5ccccn5)c(Cl)c4)c3c2)cnc1Cl | 16.5% | 21.1% | -35.7% (active) | 2.29% (active) | -31.4% (active) | 10.9% | -2.49% (active) | -11.7% (active) | 14.3% | 30%
Nc1nc(N)c2c(n1)NC(c1cccc(Nc3ccnc4cc(C(F)(F)F)ccc34)c1)CC(c1ccc3c(c1)OCO3)=N2 (stereo not given) | 86.9% | 16.1% | 72.5% | 86.1% | 52.2% | 68.2% | 80% | 95.4% | 77.7% | 67.3%
N=C(N)c1ccc(OCCSCCOc2ccc(C(=N)N)cc2)cc1 | 71.7% | 54.3% | 52.2% | 82.1% | 105% | 74.2% | -33.5% (active) | 76.5% | 76.2% | 75.3%
COC(=O)c1ccc2cc(OC)c(OC)cc2c1 | 116% | 115% | 117% | 127% | 97% | 114% | 70.4% | 116% | 103% | 110%
